The text below walks through data of PubChem BioAssay (NCI).

This test can be described thus: NCI Yeast Anticancer Drug Screen. Data for the sgs1 mgt1 strain (AID 161).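 Further: 0% = growth of cultures given vehicle only.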 The following applies: S. cerevisiae sgs1 mgt1 strain, stronger effect = higher value. As for the experimental part:
Growth inhibition of yeast strains with defined genetic alterations is measured as a screen for potential anti-cancer activity. Selected strains with alterations in DNA damage repair or cell cycle control were exposed to compounds and growth inhibition was measured relative to vehicle treated controls. The strain used in this assay is sgs1 mgt1

Where [1] appears, read: at 5.0 µM (retest, dose inferred, filed as 0.5).
The mark [2] stands for this setting: at 50.0 µM (retest, dose inferred, filed as 5.0).

About 79,000 compounds went through this panel and 15% of them were active in at least one assay; those are over-represented in the sample as a whole. Values without a mark were called inactive. Activity calls are given as the source filed them. No stated cut-off is given here; in the data, active means growth inhibition above about 70%; inactive means the rest.

Turning to `CC1=CC(=C(c2ccc(N)c(C)c2)c2ccc(N)c(C)c2)C=CC1=N`, the growth inhibition reads like this: under setting [1], 30%; under setting [2], 79% (active); (at 50.0 µM) 83.7% (active).
For the molecule `OC(Cc1cccc2ccccc12)CN1CCC(c2ccccc2)CC1` (configuration not stated), the growth inhibition was 51% under setting [1], 41% under setting [2] and 71.2% (active) (at 50.0 µM).
With `COc1ccc(C2CC(C)(N3CCCC3)Oc3cc4c(cc32)OCO4)cc1` (configuration not stated), the growth inhibition is -6% under setting [1], 47% under setting [2] and 61.5% (at 50.0 µM).
As for `COc1ccc2c(c1)CCCC(Br)C2=O` (configuration not stated), the growth inhibition is 17% under setting [1], 90% (active) under setting [2] and 88.3% (active) (at 50.0 µM).
For the molecule `Brc1ccc(B2Nc3ccccc3N2)cc1`, the growth inhibition reads like this: under setting [1], 31%; under setting [2], 77% (active); (at 50.0 µM) 82.1% (active).
For the molecule `O=C(O)c1ccccc1C(=O)OC1CCc2ccccc2C1` (configuration not stated), the growth inhibition is 1% under setting [1], 45% under setting [2] and 50.4% (at 50.0 µM).
For the molecule `CC(C)(CN1CCCCC1)C(=O)/C=C/c1c(Cl)cccc1Cl`, the growth inhibition runs as follows: under setting [1], 21%; under setting [2], 98% (active); (at 50.0 µM) 86.9% (active).
As for `CCOC(=O)/C(=C/c1cccc(Cl)c1)N(CC)CC`, the growth inhibition under setting [1] is 10%, the growth inhibition under setting [2] is 90% (active) and the growth inhibition (at 50.0 µM) was 83% (active).
On to `CC(C)OC(=O)NNc1c(Cl)cc(Cl)cc1Cl`, for which the growth inhibition under setting [1] was 4%, the growth inhibition under setting [2] is 24% and the growth inhibition (at 50.0 µM) was 15.2%.
In the case of `O=c1[nH]c2c([N+](=O)[O-])cccc2c2ccccc12`, the growth inhibition by setting is: under setting [1], 2%; under setting [2], 51%; (at 50.0 µM) 96.8% (active).
As to `CC(C)=CCC/C(C)=C/CN1C(=O)C=CC1=O`, the growth inhibition was 36% under setting [1], 99% (active) under setting [2] and 99.5% (active) (at 50.0 µM).
Consider `CC1(C)CC(=O)C(/C=N/c2nc(-c3ccc(Br)cc3)cs2)=C(O)C1`, for which the growth inhibition under setting [1] is -8%, the growth inhibition under setting [2] was 98% (active) and the growth inhibition (at 50.0 µM) is 99.2% (active).
For `O=C1CSC(c2ccccc2)N1c1ccc(-c2ccc(-n3c(-c4ccccc4)nc4ccccc4c3=O)cc2)cc1` (configuration not stated), the growth inhibition under setting [1] was 6%, the growth inhibition under setting [2] is 45% and the growth inhibition (at 50.0 µM) was 91.1% (active).
The corresponding values for `CCCC/C=C1\CCC(CN2CCCC2)C1=O` (configuration not stated) are 18%, 51% and 78.2% (active).
